MBNL1-CUG inh = MBNL1-poly(CUG) RNA binding inhibition; TR-FRET MBNL1-His/biotin-(CUG)12 binding, 665/545 ratio; 280,000 tested, 0.036% active; Potency, µM (series often up to 57.5 µM), inactives show top-dose activity change, negative = inhibition, usual class: inhibitors; AID 2675; active = well fitted inhibition curve with a large enough effect in the signal ratio, with a control signal flat, not every such curve was filed as active; inconclusive = small, poorly fitted or top-dose-only effect, or effect the other way, or a change in a side signal; inactive = no such curve, though single readings can be large or run the other way; the % refers to the signal ratio; note: potency is the fitted concentration of half-maximal effect; % is set by controls: 0 for no effect and ±100 for the full control effect
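TR-FRET readout: Ex 340 nm, 665/545 nm emission ratio, normalized to buffer-only (basal) and MBNL1-(CUG)12 controls. Complex of MBNL1-His with Biotin-(CUG)12, compounds 92 nM–58 uM, incubated 60 min at room temperature.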
CBFb RUNX1 block = inhibitors of human CBF-beta and RUNX1 interaction; Q01196+Q13951; AlphaScreen CBFb-His/RUNX1-biotin binding, biochemical; Potency, µM (doses to about 59.8 µM), for the others: at the highest dose activity, negative = inhibition, usual class: inhibitors; 230,000 tested, under 10 active; AID 1477; note: % of control where 0% means no effect
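His-tagged CBF-beta and biotinylated RUNX1 (30 nM each) were premixed 20 min at room temperature, exposed to compound for 15 min, then given nickel-chelate and streptavidin AlphaScreen beads (50 ng each). After 90 min, AlphaScreen signal was read.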
PLK1 PBD block = PLK1 (human) polo-box domain binding inhibition. P53350. Plk1 PBD binding of FITC phosphopeptide, fluorescence polarization. Potency, µM, for the others: max response, negative = inhibition, most hits filed as inhibitors. 360,000 tested, 2.8% active. AID 720504; note: potency is the fitted concentration of half-maximal effect; series mostly up to about 57 µM; % is set by controls: 0 for no effect and ±100 for the full control effect; nearly all actives have a fitted effect of over 65% in size
KCNH2 3.1 block = KCNH2 3.1 (human) potassium channel inhibition. U2OS KCNH2 3.1, thallium flux FluxOr; hits give low values. activity change, % (tested at about 1.8 µM). 340,000 tested, 0.95% active;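 active = maximum activity change below -70%; inconclusive = maximum activity change from -70% to -50%; inactive = maximum activity change above -50%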;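 note: thallium influx rate constant from kinetic fluorescence after stimulation buffer; % is set by controls: 0 for no effect and ±100 for the full control effect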
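Thallium flux read-out: FluxOr dye with Red40 quencher in HBSS/HEPES, 45 min at RT. Rate constants from kinetic reads were normalized to positive and negative DMSO controls. Cells: U2OS virally expressing the 3.1 isoform.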
VDR inhibitor = vitamin D3 receptor (human) inhibition; VDR-SRC2-3 peptide fluorescence polarization, 2 h; Potency, µM, for the others: max response, negative = inhibition, actives largely listed as inhibitors; 400,000 tested, 0.93% active; note: potency is the fitted concentration of half-maximal effect; % is set by controls: 0 for no effect and ±100 for the full control effect
Target sequence (P11473 whole entry, looked up): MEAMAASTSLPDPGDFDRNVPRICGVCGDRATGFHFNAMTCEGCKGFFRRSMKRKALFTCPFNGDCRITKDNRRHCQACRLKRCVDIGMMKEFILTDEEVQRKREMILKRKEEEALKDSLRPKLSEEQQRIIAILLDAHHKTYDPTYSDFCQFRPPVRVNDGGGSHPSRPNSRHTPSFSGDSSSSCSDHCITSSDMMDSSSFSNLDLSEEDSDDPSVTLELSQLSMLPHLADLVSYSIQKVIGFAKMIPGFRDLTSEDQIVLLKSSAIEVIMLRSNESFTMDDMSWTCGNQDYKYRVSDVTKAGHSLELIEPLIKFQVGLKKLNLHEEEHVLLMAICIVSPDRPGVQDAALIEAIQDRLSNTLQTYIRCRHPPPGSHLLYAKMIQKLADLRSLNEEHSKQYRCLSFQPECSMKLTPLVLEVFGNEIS
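Measured by FP: displacement of SRC2-3 coactivator peptide from VDR by library compounds, following a two-hour ambient incubation.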
hERG WT inh = KCNH2 (human, wildtype) channel inhibition. U2OS, BacMam KCNH2, thallium flux FluxOr; hits give low values. activity change, % at 1.84 µM. 340,000 tested, 0.37% active. Q12809;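 active = maximum activity change below -70%; inconclusive = maximum activity change between -70% and -50%; inactive = maximum activity change above -50%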; note: % is set by controls: 0 for no effect and ±100 for the full control effect
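U2OS cells were transduced with wild-type KCNH2 virus (2.03 x 10^8 / mL) for 4 h at room temperature, then cultured overnight at 37 C. Thallium flux was read with FluxOr dye. Rate constants were normalized to DMSO controls.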
The depositor's hits bear a star; ? = inconclusive; / = no result given. Sampled rows, rich in hits. Any-hit rate of the full collection: about 3.8%. Unless noted, calls come from the whole dose curve; as a rule, active = well fitted curve in the direction sought with a large enough effect; inconclusive = small, poorly fitted or top-dose-only effect, or another doubt; inactive = no such curve, though single readings can be large; an effect the other way counts as inactive or inconclusive.

SMILES	MBNL1-CUG inh	CBFb RUNX1 block	PLK1 PBD block	KCNH2 3.1 block	VDR inhibitor	hERG WT inh
O=C(/C=C/c1ccccc1)N1CCN(Cc2cc(=O)n3nc(-c4ccccc4)sc3n2)CC1	/	/	/	/	15%	/
COc1cc(/C=C2\S/C(=N/S(=O)(=O)Cc3ccccc3)NC2=O)c([N+](=O)[O-])cc1OC	?	-2%	-17%	2	-28%	-1
O=C(CNS(=O)(=O)c1ccccc1)NCC(=O)OCc1ccc(Br)cc1	-1%	1%	12µM*	-6	?	/
O=C(c1ccccc1)N1CCCC(C(=O)N2CCN(c3ccccc3)CC2)C1 (centres undefined)	-3%	12%	27µM*	-7	?	2
CCc1ccc(Nc2n[n+](C)c(-c3ccncc3)s2)cc1	4%	/	?	-13	79µM*	3
Cc1ccc(CC2CC(=O)N(Cc3ccco3)C2=O)cc1 (centres undefined)	13%	1%	-24%	16	?	-1
Cc1ccc2c(Br)cc(Br)c(O)c2n1	/	/	/	/	-3%	/
N#Cc1c(C(F)(F)F)cc(-c2ccco2)nc1SCc1ccncc1	9%	2%	-4%	3	-11%	-4
COc1ccc(CCn2c(-n3nc(C)cc3C)nc3c2c(=O)[nH]c(=O)n3C)cc1	/	/	3µM*	3	-23%	0
Cc1sc2nc(CC(=O)NN)[nH]c(=O)c2c1C	/	-2%	17µM*	-25	-6%	-1
COc1ccc(Nc2c3c(nc4ccc(NC(=O)c5cc(Cl)ccc5OC)cc24)CCCC3)cc1OC	/	/	/	/	11%	/
COc1cccc(OCCOc2ccc(/C=C3\C(=N)N4N=C(S(C)(=O)=O)SC4=NC3=O)cc2OC)c1	9%	/	?	-6	17%	-4
O=C(c1ccoc1)N1CCCC(CO)(CCCc2ccccc2)C1 (centres undefined)	2%	/	-5%	-155*	1%	-16
COc1ccc(NC(=O)c2cc3ccccc3cc2O)cc1	2%	/	30µM*	-5	45µM*	-13
CSCC[C@H](NC(=O)c1ccc(NC[C@@H](N)CS)cc1-c1ccccc1)C(=O)O	/	?	/	/	7.9µM*	/
Cc1cc(=O)n(CC(=O)O)c2ccccc12	-10%	9%	2%	9	-11%	20
CN1CC(O)(C(O)C(O)C(O)CO)SC1=S (centres undefined)	/	/	21µM*	8	/	-6
CCC(=O)OCC(=O)Nc1cc(C)c(C)cc1[N+](=O)[O-]	?	-7%	24µM*	-4	-8%	3
CCc1ccc(NCc2cc3cc4c(cc3n(CC(=O)Nc3ccccc3C)c2=O)OCCO4)cc1	/	/	/	/	3%	/
CCOC(=O)c1cc(S(=O)(=O)N2CCN(c3cc(Cl)ccc3C)CC2)[nH]n1	/	/	/	/	1%	/
Cc1ccccc1-c1noc(-c2ccc(N3CCN(c4ccccc4)CC3)c([N+](=O)[O-])c2)n1	/	/	/	/	0%	/
CC(Oc1ccc(Cl)cc1Cl)C(=O)NCCCn1ccnc1 (centres undefined)	-4%	3%	24µM*	11	-12%	11
CC(C)Oc1ccc(C(=O)NCc2ccco2)cc1	8%	-1%	27µM*	3	-5%	1
CCC(=O)Oc1c(Sc2ccc(C)cc2)c(C)nn1-c1ccccc1	/	/	/	/	79µM*	/
CCN1C(=NCCCOC(C)C)N[C@@H](CCc2ccccc2)[C@H](C(=O)NCCCOC(C)C)[C@H]1C	3%	/	24µM*	-20	-21%	-8
COc1ccc(C=C2SC(=S)NC2=O)c(OC)c1OC	/	/	-23%	-41	-23%	-18
O=C(CCc1ccccc1)NNC(=O)COc1ccccc1	1%	9%	-15%	-100*	2%	7

Screening results deposited in PubChem BioAssay by National Center for Advancing Translational Sciences (NCATS).
